Pf growth 96h – Primary qHTS for delayed death inhibitors of the malarial parasite plastid, 96 hour incubation. P. falciparum luciferase reporter growth, 96 h. Potency, µM (top dose mostly 28.7 µM), hits mostly inhibitors. 320,000 compounds, 6.9% hits. AID 504834, 2011
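Infected RBCs, 2% Hct / 0.05% parasitemia final; luciferase-reporter P. falciparum; cpd 96 h, 37 C, 5% CO2; luciferase detection reagent; luminescence.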
Cycloheximide cs – Cycloheximide Counterscreen for Small Molecule Inhibitors of Shiga Toxin; max response, %; cell reporter, cycloheximide protein synthesis inhibition counterscreen; AID 2314, 2010; 300,000 compounds, 12% hits; in the data active means max response mostly above about 13%, no sharp cut-off; inactive means mostly below about 14%; further: read at 38.3 µM for the half of the compounds with a filed dose
Giardia FBPA inh-1 – qHTS Assay for Inhibitors of Fructose-1,6-bisphosphate Aldolase from Giardia Lamblia | purified Giardia FBPA | AID 2451, 2010 | 290,000 compounds, 0.71% hits | Potency, µM (top dose mostly 59.6 µM), most hits filed as inhibitors; further: nearly all actives have a fitted effect of over 55% in size
Target sequence (A8B2U2 whole entry, looked up): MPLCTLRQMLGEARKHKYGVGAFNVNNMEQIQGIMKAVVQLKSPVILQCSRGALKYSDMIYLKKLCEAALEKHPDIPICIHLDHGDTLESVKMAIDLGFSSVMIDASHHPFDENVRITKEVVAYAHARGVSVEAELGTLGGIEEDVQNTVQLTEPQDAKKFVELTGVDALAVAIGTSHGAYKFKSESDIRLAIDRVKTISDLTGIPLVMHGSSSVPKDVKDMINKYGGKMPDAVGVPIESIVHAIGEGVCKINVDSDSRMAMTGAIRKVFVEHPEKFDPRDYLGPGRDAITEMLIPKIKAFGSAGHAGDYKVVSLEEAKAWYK
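Giardia FBPA (40 nM reagent) was preincubated 10 min at RT with compound (up to 57.5 uM final), then substrate plus GAPDH/TPI/NAD/arsenate coupling system with diaphorase/resazurin was added; resorufin fluorescence (525/598 nm) was read after 20 min.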
Shiga toxin inh – A qHTS for Small Molecule Inhibitors of Shiga Toxin | Vero cells, Shiga toxin protein synthesis inhibition reporter | AID 2315, 2010 | 290,000 compounds, 9.2% hits | inhibition, % at 38.7 µM; in the data active means inhibition mostly above about 28%, no sharp cut-off; inactive means mostly below about 43%
NS1 function inh – qHTS Assay for Inhibitors of Influenza NS1 Protein Function; Potency, µM (highest dose often 46.1 µM); 270,000 compounds, 0.4% hits; AID 2326, 2010; calls by dose curve; further: actives are rising curves; nearly all actives have a fitted effect of over 50% in size
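Recovery from NS1-induced slow growth read by OD600 in budding yeast switched to galactose assay medium (pH 6.0, -URA) at 1:100 dilution. Compound 23 nl per well; the matching strain lacking NS1 serves as control.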
Pf growth 48h – Primary qHTS for delayed death inhibitors of the malarial parasite plastid, 48 hour incubation | P. falciparum luciferase growth in erythrocytes, 48 h | Potency, µM (series often up to 28.7 µM), hits mostly inhibitors | 310,000 compounds, 5.9% hits
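Compounds are pin-transferred into medium, infected erythrocytes (2% hematocrit, 0.1% parasitemia final) are added, and plates sit one parasite generation at 37 C in 5% CO2. Detection reagent is then added and luminescence measured.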
Giardia growth – qHTS Assay for Inhibitors of Fructose-1,6-bisphosphate Aldolase from Giardia Lamblia: Giardia lamblia growth inhibition; Potency, µM (highest dose often 57.5 µM), hits mostly inhibitors; shares compounds with Giardia FBPA inh-1; 1,500 compounds, 5% hits; Giardia lamblia trophozoite growth inhibition;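 further: trophozoites exposed to compound for 48 h at 37 °C; nearly all actives have a fitted effect of over 70% in size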
Mammal cell tox – qHTS Assay for Inhibitors of Fructose-1,6-bisphosphate Aldolase from Giardia Lamblia: Mammalian cellular toxicity | Potency, µM (top dose mostly 57.5 µM), actives largely listed as inhibitors | mammalian cell viability counter-screen, qHTS | 1,500 compounds, 4% hits | shares compounds with Giardia FBPA inh-1;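 further: Chinese hamster ovary cells used as mammalian cytotoxicity surrogate; viability measured as cellular ATP by luminescence; compound exposure lasted 48 h before reading; nearly all actives have a fitted effect of over 60% in size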
Giardia FBPA inh-2 – qHTS Assay for Inhibitors of Fructose-1,6-bisphosphate Aldolase from Giardia Lamblia: Primary screen confirmation. shares compounds with Giardia FBPA inh-1. purified Giardia aldolase enzyme activity, qHTS. Potency, µM (highest dose often 57.5 µM), hits mostly inhibitors. 1,500 compounds, 5% hits. AID 2787, 2010; further: nearly all actives have a fitted effect of over 45% in size
Rabbit aldolase – qHTS Assay for Inhibitors of Fructose-1,6-bisphosphate Aldolase from Giardia Lamblia: Rabbit FBPA Selectivity. shares compounds with Giardia FBPA inh-1. Rabbit muscle FBPA enzyme inhibition, selectivity counter-screen. Potency, µM (doses to about 57.5 µM), most hits filed as inhibitors. 1,500 compounds, 4% hits. AID 2794, 2010; further: nearly all actives have a fitted effect of over 60% in size
GAPDH coupling – qHTS Assay for Inhibitors of Fructose-1,6-bisphosphate Aldolase from Giardia Lamblia: Coupling assay counterscreen confirmation; shares compounds with Giardia FBPA inh-1; GAPDH coupling enzyme counterscreen, biochemical, qHTS; Potency, µM (highest dose often 57.5 µM), actives largely listed as inhibitors; 1,500 compounds, 6% hits; further: nearly all actives have a fitted effect of over 55% in size
Of the large screens only hits and unclear results are named; the others gave an inactive call (follow-up assays come after a bar, where shown). Only some compounds are listed: those with a hit (about 21% of all), similar ones and a draw of the others. Unless noted, the call rests on the fitted dose curve; in most records, active means well fitted curve in the direction sought with a large enough effect; inconclusive means small, poorly fitted or top-dose-only effect, or another doubt; inactive means no such curve, though single readings can be large; an effect the other way counts as inactive or inconclusive.

CN(C)C(CNC(=O)/C=C/c1cccc(Cl)c1)c1ccccc1 (stereo unspecified)	Pf growth 96h inconclusive (no result: NS1 function inh)
S=C(NCc1ccccc1)Nc1nccs1	Giardia FBPA inh-1 13µM, Pf growth 48h inconclusive | Giardia growth inactive | Mammal cell tox inactive | Giardia FBPA inh-2 inactive | Rabbit aldolase inactive | GAPDH coupling inactive
S=C(c1ccc(Br)cc1)N1CCN(Cc2ccccc2)CC1	Giardia FBPA inh-1 14µM | Giardia growth inconclusive | Mammal cell tox inactive | Giardia FBPA inh-2 inconclusive | Rabbit aldolase inconclusive | GAPDH coupling inconclusive
COC(=O)[C@@]1(Cc2ccccc2)[C@H]2c3cc(C(=O)N(C)C)n(Cc4c(CO)[nH]cc(C)c4=O)c3C[C@H]2CN1C(=O)c1ccccc1	none (no result: Pf growth 96h, Cycloheximide cs, Shiga toxin inh, NS1 function inh, Pf growth 48h)
O=C1CN(C(=S)NC(=O)c2ccccc2[N+](=O)[O-])CCN1	Pf growth 96h 7.4µM, Giardia FBPA inh-1 11µM | Giardia growth inconclusive | Mammal cell tox inactive | Giardia FBPA inh-2 inactive | Rabbit aldolase inactive | GAPDH coupling inactive
CCOc1ccc(-n2c(=S)sc3c(=O)n(-c4ccc(F)cc4)c(SCC(=O)O)nc32)cc1	none
O=C(NC(=S)N1CCCC(C(F)(F)F)C1)c1ccc(F)cc1 (stereo unspecified)	Pf growth 96h inconclusive, Giardia FBPA inh-1 inconclusive, Pf growth 48h inconclusive
COc1ccc(C)cc1NC(=O)C(NCC(O)c1ccccc1)c1ccccc1 (stereo unspecified)	Pf growth 96h 10µM, Giardia FBPA inh-1 13µM, Pf growth 48h inconclusive | Giardia growth inactive | Mammal cell tox inactive | Giardia FBPA inh-2 inactive | Rabbit aldolase inactive | GAPDH coupling inactive
Cc1ccccc1-n1ccnc1SCC(=O)NC1CCCC1	none
COc1ccc(Br)cc1CN1CCN(C(=O)c2ccco2)CC1	Giardia FBPA inh-1 28µM, Pf growth 48h inconclusive | Giardia growth inconclusive | Mammal cell tox inactive | Giardia FBPA inh-2 inactive | Rabbit aldolase inactive | GAPDH coupling inactive
O=C(Nc1nc(-c2ccccn2)cs1)c1ccccc1-n1cnnn1	Pf growth 96h 1.7µM, Cycloheximide cs 10, Giardia FBPA inh-1 7.9µM, Pf growth 48h inconclusive | Giardia growth 20µM | Mammal cell tox inconclusive | Giardia FBPA inh-2 inactive | Rabbit aldolase inactive | GAPDH coupling inconclusive
Cc1ccc(C)c(-n2c(CNC(=O)c3ccco3)nnc2SCC(=O)Nc2nnc(C)s2)c1	none (no result: Pf growth 48h)
CCCN(C(=O)c1ccc(OCC(C)C)cc1)c1c(N)n(Cc2ccccc2)c(=O)[nH]c1=O	Pf growth 96h inconclusive (no result: Cycloheximide cs, Giardia FBPA inh-1, Shiga toxin inh, NS1 function inh)
Cc1nc2ccccn2c1-c1nnco1	none
Cc1ccc(C(=O)Nc2nc(-c3ccccn3)cs2)o1	Pf growth 96h 2.3µM, Cycloheximide cs 23, Giardia FBPA inh-1 13µM, Shiga toxin inh 48, Pf growth 48h 4.1µM | Giardia growth inconclusive | Mammal cell tox inconclusive | Giardia FBPA inh-2 inactive | Rabbit aldolase inactive | GAPDH coupling inactive
Clc1ccc(C(c2nnnn2C2CCCC2)N2CCN(Cc3ccncc3)CC2)cc1 (stereo unspecified)	Pf growth 48h inconclusive (no result: Pf growth 96h)
CCN(CC)c1ncc(C)c(=O)[nH]1	none
CN(C)CCNC(C(=O)Nc1cccc(C(F)(F)F)c1)c1ccccc1 (stereo unspecified)	Giardia FBPA inh-1 18µM | Giardia growth inactive | Mammal cell tox inactive | Giardia FBPA inh-2 inactive | Rabbit aldolase inactive | GAPDH coupling inactive
